In the library only some 1.6% were active in any assay of this set; here they are far more common.
p53ts 39C kill: kills p53ts cells at the nonpermissive temperature | H1299-p53A138V viability at 39C, ATP luminescence, 24 h | Potency, µM (doses to about 46.1 µM), hits mostly cytotoxic | 1.5% of 130,000 active | AID 902; note: nearly all actives have a fitted effect of over 55% in size
Imprint erasure: genomic imprint erasure induction; mouse ES Peg3-LacZ reporter, beta-gal luminescence, 40 h; Potency, µM (series often up to 60.7 µM), actives largely listed as activators; 0.02% of 110,000 active; AID 1948
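Each well holds 300 Peg3LacZ-Neo (maternal) female ES cells incubated 40 h at 37C, 5% CO2. LacZ is measured by BetaGlo luminescence, with AC50 and maximum efficacy derived from dose-response curves.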
p53ts 32C kill: cytotoxicity in p53ts cells at permissive temperature; Potency, µM (highest dose often 46.1 µM), actives largely listed as cytotoxic; H1299-p53A138V at 32C, ATP luminescence viability, 24 h; 0.93% of 130,000 active; AID 924; note: nearly all actives have a fitted effect of over 55% in size
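H1299-p53 A138V cells (temperature-sensitive p53) exposed 24 h to up to 46 uM compound at 32C, where p53 is wild-type in conformation. Viability read as ATP luminescence and normalised to DMSO and 100 uM tamoxifen. AC50 fitted with the Hill equation.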
Numbers stand for hits; 0 = inactive; ? = inconclusive; - = no result given; [ ] = dose if it differs, or a comment. Calls come from the whole dose curve; as a rule, active = well fitted curve in the direction sought with a large enough effect; inconclusive = small, poorly fitted or top-dose-only effect, or another doubt; inactive = no such curve, though single readings can be large; an effect the other way counts as inactive or inconclusive.

SMILES	p53ts 39C kill	Imprint erasure	p53ts 32C kill
CN(C)C(=O)c1ccc(-c2nc(N3CCOCC3)c3ccccc3n2)cc1	0	?	?
CC(C)CS(=O)(=O)c1oc(-c2ccc(F)cc2)nc1S(=O)(=O)c1ccccc1	2.5µM	0[10.9 µM]	10µM
Cc1ccccc1-c1nc2cc(N)ccc2o1	?	0	?
Cc1ccc(-c2cc3c(nn2)-c2ccccc2C3=O)cc1	0.4µM	0	0.5µM
O=C(Nc1ccc2c(c1)OCO2)C1CCCN(c2nc3ccccc3s2)C1 (centres undefined)	?	0	20µM
Cc1ccc2c(c1)c1c(c(=O)n(Cc3ccccc3)c(=O)n1Cc1ccccc1F)n2C	0	0[10.9 µM]	0
CCOc1ccc(C(=O)Nc2cccc(C)n2)cc1	?	-	5.01µM
O=C(CSc1nc2c([nH]c3ccccc32)c(=O)n1-c1ccc(Cl)cc1)N1CCOCC1	0	0[10.9 µM]	0
CCCNC(=O)C1CCN(Cc2cc3ccccc3n2Cc2ccccc2)CC1	0	0[10.9 µM]	0
COc1ccccc1Nc1nn2c(=O)c3ccc(C(=O)NCCC4=CCCCC4)cc3nc2s1	3.2µM	0[10.9 µM]	5µM
O=c1c(O)c(-c2ccc(O)c(O)c2)oc2ccccc12	?	0	0
O=C(NCCCN1CCN(c2cccc(Cl)c2)CC1)c1cnn(-c2ccc(F)cc2)c1-n1cccc1	2.51µM	0[10.9 µM]	?
N#Cc1cccc(-c2nc(NCc3cccs3)c3ccccc3n2)c1	0	6.3µM	0
CCNc1ncc2nc(-c3ccc(F)cc3)c(=O)n(CCOC)c2n1	0	0	0
N#Cc1ccccc1NC(=O)C(=O)NCC(c1cccnc1)N1CCN(c2ccccc2)CC1 (centres undefined)	?	0[10.9 µM]	0
CCCCCn1c(NCc2ccc(OC)cc2)nc2ccccc21	16µM	0[10.9 µM]	?
CCS(=O)(=O)N1CC(=O)N(c2ccc(Cl)cc2)C(C)(C(=O)NC2CCCCC2)C1 (centres undefined)	-	-	0
Oc1ccc(NCc2ccc(OCc3ccccc3Cl)cc2)cc1	10µM	0[10.9 µM]	?
CCN(C(=O)CSc1nc(-c2ccccc2)no1)c1cccc(C)c1	?	0[10.9 µM]	0
O=C(Nc1ccccc1C(F)(F)F)c1ccc2oc(=O)c(S(=O)(=O)c3ccc(F)cc3)cc2c1	12.6µM	0[10.9 µM]	10µM
O=C(OCC1OC(OC(=O)c2cc(O)c(O)c(OC(=O)c3cc(O)c(O)c(O)c3)c2)[C@@H](OC(=O)c2cc(O)c(O)c(OC(=O)c3cc(O)c(O)c(O)c3)c2)C(OC(=O)c2cc(O)c(O)c(OC(=O)c3cc(O)c(O)c(O)c3)c2)C1OC(=O)c1cc(O)c(O)c(OC(=O)c2cc(O)c(O)c(O)c2)c1)c1cc(O)c(O)c(OC(=O)c2cc(O)c(O)c(O)c2)c1 (some centres undefined)	6.3µM	0	10µM
CC1Cc2ccccc2N1C(=O)c1ccc2c(c1)nnn2C (centres undefined)	0	0	0
Cc1ccc(/C=C/c2onc(C)c2S(=O)(=O)N2CCC(C(=O)NCc3ccc(Cl)cc3)CC2)cc1	0	0[10.9 µM]	0
Cc1nn2c(=O)cc(COC(=O)c3cccc(NC(=O)c4ccc(C(C)(C)C)cc4)c3)nc2s1	2.5µM	0[10.9 µM]	2.5µM
O=C(CCS(=O)(=O)c1nc(-c2ccc3c(c2)OCO3)cc(C(F)(F)F)n1)Nc1ccc(F)c(Cl)c1	0	0[10.9 µM]	?
SMILES	p53ts 39C kill	Imprint erasure	p53ts 32C kill
CCSc1ncc(Cl)c(C(=O)N(Cc2ccccc2)Cc2ccco2)n1	0	0[10.9 µM]	0
O=C(O)c1cccc(SSc2cccc(C(=O)O)c2)c1	0[9.22 µM]	0[10.9 µM]	0[9.22 µM]
COc1ccccc1Nc1nn2c(=O)c3ccc(C(=O)NCCc4ccccc4)cc3nc2s1	3.2µM	0[10.9 µM]	3.2µM
NCCCCNS(=O)(=O)c1ccc2c(Cl)cccc2c1	0	0	0
CCOC(=O)N1CCC(Nc2c(OCC)c(=O)c2=O)CC1	0	0	0
COc1ccc(-c2cc(C(=O)OCC(=O)N3CCCC3)c3ccccc3n2)cc1	6.31µM	0	12.6µM
Oc1ccc(NCc2ccccc2OCc2ccccc2Cl)cc1	0	0[10.9 µM]	0
CCc1cnc2c(c1SCC(=O)Nc1ccc(C)cc1C)c(=O)n(C)c(=O)n2C	0	0[10.9 µM]	0
Cc1ccc2nc(-c3cccc(NC(=O)CSc4ccc(Cl)cc4)c3)oc2c1	0	0[10.9 µM]	13µM
COC(=O)[C@H](CCCN=C(N)N)NC(=O)CCCc1c(-c2ccccc2)[nH]c2c(F)cc(F)cc12	-	0	-
COC(=O)c1sc2ccccc2c1S(=O)(=O)N1CCN(c2ccc(C(C)=O)cc2)CC1	?	0[10.9 µM]	0
CCCCN(CC)CCCNC(=O)C1CCN(c2nc3ccc(CC)cc3s2)CC1	20µM	0[10.9 µM]	13µM
CC1CCc2nc(NC(=O)Cc3ccc(Cl)cc3)sc2C1 (centres undefined)	0	0[10.9 µM]	0
CCC1=C(c2ccc(C)cc2)S(=O)(=O)N=C1N1CCC(C(=O)Nc2ccccc2C(=O)OC)CC1	0	0[10.9 µM]	0
Cc1ccc(C)c(Nc2nn3c(=O)c4ccc(C(=O)NCCC5=CCCCC5)cc4nc3s2)c1	0	0[10.9 µM]	?
CC(C)(C)C(=O)Nc1ccc(-c2cn3ccsc3n2)cc1	0.794µM	0	0.631µM
COc1ccc(Cl)cc1NC(=O)C1CCCN(S(=O)(=O)c2ccc3c(c2)CCCC(=O)N3)C1 (centres undefined)	0	0[10.9 µM]	0
O=C(Nc1ccc(N2CCCC2)cc1)c1cccc(F)c1	5µM	0	7.9µM
CCOc1cccc(NC(=O)C2CC(=O)N(C)C(=Nc3ccc(OC)cc3)S2)c1 (centres undefined)	0	0[10.9 µM]	0
COCc1cc(C)nc2sc(C(=O)Nc3cc(C)ccc3F)c(N)c12	0	0[10.9 µM]	0
CCOC(=O)c1cccc(NC(=O)NCc2ccc3c(c2)CCN3C(=O)CC)c1	0	0[10.9 µM]	0
CCOc1ccc(-c2nnc(-c3ccco3)o2)cc1OCC	0	0	0
COc1ccc(CCNC(=O)CCCn2c(=O)c3ccccc3n(CC(=O)Nc3ccc(C)cc3Cl)c2=O)cc1OC	0	0[10.9 µM]	?
O=S(=O)(c1ccccc1)c1nc(-c2cccs2)oc1N1CCCCC1	0	0[10.9 µM]	0
COc1ccc(C2C(=O)N(C3CCCCC3)CC(=O)N2CCC2=CCCCC2)cc1 (centres undefined)	0	0[10.9 µM]	0
SMILES	p53ts 39C kill	Imprint erasure	p53ts 32C kill
O=C(N/N=C1\CCc2ccccc21)c1ccccc1O	4.47µM	-	-
Cc1ccc(-c2noc(-c3ccc(N4CCC(C)CC4)c([N+](=O)[O-])c3)n2)cc1	0	0[10.9 µM]	0
Cc1nc2cc(NC(=O)N3c4ccccc4CC3C)ccc2o1 (centres undefined)	10µM	0	10µM
COc1ccc(OC)c(NC(=O)CSC2=Nc3ccccc3C3=NC(CCC(=O)NCc4ccccc4)C(=O)N23)c1 (centres undefined)	0	0[10.9 µM]	0
CCS(=O)(=O)Nc1ccc(-c2cn3ccsc3n2)cc1	?	0[10.9 µM]	?
Cc1ccccc1OCC(=O)NCC(c1ccc(Cl)cc1)N1CCCCC1 (centres undefined)	0	0[10.9 µM]	0
Oc1ccc(NCc2ccc(OCc3ccccc3)cc2)cc1	20µM	0[10.9 µM]	?
COc1ccc(NC(=O)C(=O)NCCc2csc(-c3ccc(Cl)cc3)n2)cc1	0	0[10.9 µM]	0
Cc1ccc(NC(=O)N2CCC(c3ccccc3)C2)cc1C (centres undefined)	12.6µM	0[10.9 µM]	?
CN(C)CCNC(=O)C1CCN(Cc2cc3ccccc3n2Cc2ccccc2)CC1	13µM	0[10.9 µM]	?
CCCCN1C(C(=O)c2ccccc2)=C(OC(=O)CC)c2ccccc2S1(=O)=O	16µM	0[10.9 µM]	0
COC(=O)c1ccc(-n2c(C)cc(/C=N/n3cnnc3)c2C)cc1	0	0	0
CCOc1cccc(NC(=O)C2CC(=O)N(C)C(=Nc3cccc(OC)c3)S2)c1 (centres undefined)	12.6µM	0[10.9 µM]	?
c1c2c(cc3sc(N4CCOCC4)nc13)OCCO2	5.01µM	0	3.16µM
CCOC(=O)c1ccc(NC(=O)CS(=O)(=O)Cc2nc(-c3ccc(C)cc3)oc2C)cc1	0	0[10.9 µM]	0
CC(C)c1ccc(-c2noc(SCC(=O)N3CCN(c4ccccc4F)CC3)n2)cc1	6.31µM	0[10.9 µM]	?
